The source made the active and inactive calls. Unless noted, how the calls were made is not given here.

Test [1] relates to Wnt5a (protein binding on small-molecule microarray). Put plainly: Wnt5a binders on small-molecule microarray, primary screen, biophysical, 635/667 nm fluorescence (AID 1142).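 Further: fluorescence read at 667 nm with signal to noise per printed feature.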 The conditions noted are these: 635 nm fluorescence, higher = more signal.
Test [2] in a line: cell viability in Huh7 cells, primary screen, cytotoxicity control for HCV replication inhibitor project, CellTiter-Glo luminescence, basal, 48 h (AID 1143).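 Further: Huh7 hepatoma cells carrying a hepatitis C replication reporter with no stimulus; test concentration not given here.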 The conditions noted are these: Huh7 HCV replicon, higher = more signal, called active from +8 up or from −8 down.
The nature of test [3]: P. aeruginosa biofilm formation inhibitors, primary screen, PAO1 strain, BacTiter-Glo luminescence, LB-PBS (AID 1144). The conditions noted are these: 12 h, higher = more signal.
A short description of test [4]: CREB reporter modulators without forskolin, primary screen, cell-based, PC12, CRE-LacZ reporter, unstimulated (AID 1145). The conditions noted are these: no forskolin, luminescence, 4.5 h, higher = more signal, called active from +8 up or from −8 down.
Test [5] is described as follows: CREB reporter modulators under forskolin, primary screen, cell-based, PC12, CRE-LacZ reporter, forskolin-stimulated (AID 1146).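 Further: PC12 cells with 6xCRE LacZ reporter stimulated by forskolin 10 µM; beta-galactosidase reporter signal reflecting CREB driven transcription.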 The conditions noted are these: luminescence, 4.5 h, higher = more signal, called active from +8 up or from −8 down.
In test [6] the target is Streptavidin (Streptomyces avidinii) (UniProt P22629). Put plainly: streptavidin binders on small-molecule microarray, primary screen, artefact control for SMM compound annotation, biophysical, 635/667 nm fluorescence (AID 1147).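 Further: signal reflects streptavidin binding to arrayed compounds as a control protein.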 The conditions noted are these: streptavidin binding, higher = more signal.
Sequence of Streptavidin (Streptomyces avidinii) (P22629 whole entry, looked up): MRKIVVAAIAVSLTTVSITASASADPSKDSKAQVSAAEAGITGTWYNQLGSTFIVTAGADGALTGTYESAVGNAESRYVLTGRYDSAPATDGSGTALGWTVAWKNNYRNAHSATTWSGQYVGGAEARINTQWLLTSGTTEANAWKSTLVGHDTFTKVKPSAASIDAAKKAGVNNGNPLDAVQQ
Test [7] in a line: small-molecule binders of probe aInhba, primary screen, biochemical, small-molecule microarray, 635/667 nm fluorescence (AID 1148).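 Further: score merges 667nm spot fluorescence with signal-to-noise for antibody binding to printed compounds.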 The conditions noted are these: higher = more signal.
The target of test [8] is Torsin-1A (Homo sapiens) (UniProt O14656). Put plainly: torsin A binders from cell lysate, primary screen, small-molecule microarray, wild-type, 635/667 nm (AID 1149). The conditions noted are these: COS7 hTOR1A-WT lysate, 635 nm fluorescence, higher = more signal.
Sequence of Torsin-1A (Homo sapiens) (O14656 whole entry, looked up): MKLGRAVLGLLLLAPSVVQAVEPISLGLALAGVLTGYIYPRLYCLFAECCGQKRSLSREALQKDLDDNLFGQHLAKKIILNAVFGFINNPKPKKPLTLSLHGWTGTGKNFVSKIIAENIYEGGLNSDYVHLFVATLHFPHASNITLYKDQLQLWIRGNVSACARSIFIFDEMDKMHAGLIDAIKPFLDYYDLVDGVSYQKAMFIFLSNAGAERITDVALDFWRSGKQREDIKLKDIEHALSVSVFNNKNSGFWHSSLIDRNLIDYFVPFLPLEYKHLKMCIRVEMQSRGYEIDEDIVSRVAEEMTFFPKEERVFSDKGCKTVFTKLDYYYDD
The target is the same in test [9]. Put plainly: small-molecule binders of mutant TOR1A in lysate, primary screen, cell lysate, small-molecule microarray, COS7 lysate, 635/667 nm fluorescence (AID 1150).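 Further: score pools 667 nm emission and signal to noise measuring lysate protein binding.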 The conditions noted are these: COS7 hTOR1A mutant lysate, 635 nm fluorescence, higher = more signal.
Test [10] deals with Sonic hedgehog protein (Shh). Kind of test: small-molecule binders of Shh protein, primary screen, biochemical, small-molecule microarray, 635/667 nm fluorescence (AID 1151).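 Further: Shh protein binding to compounds spotted on small-molecule microarray slides; score combines spot fluorescence intensity with signal-to-noise across triplicate slides.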 The conditions noted are these: small-molecule microarray binding, 635 nm fluorescence; higher = more signal.
Test [11] is described as follows: E. coli DRC41 culture turbidity changes, primary screen, E. coli filamentation inducer project, strain DRC41, OD650, 48 h (AID 1152).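 Further: E. coli MC1000 strain DRC41 lacking acrAB efflux pump and sulA.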 The conditions noted are these: E. coli DRC41 (acrAB sulA), higher = more signal, called active from +8 up or from −8 down.
Test [12] can be described thus: small-molecule binders of probe aLefty1, primary screen, biochemical, small-molecule microarray, 635/667 nm fluorescence (AID 1153).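 Further: score merges spot fluorescence with signal-to-noise ratio from the scanned slide images.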 The conditions noted are these: higher = more signal.
Test [13] can be described thus: PSAC antagonists in infected red cells, primary screen, cell-based, P. falciparum Indochina, OD700, 1 h (AID 1154). The conditions noted are these: P. falciparum Indochina infected RBC osmotic lysis, higher = more signal, called active from +8 up or from −8 down.
Test [14] can be described thus: PSAC antagonists in infected red cells, primary screen, cell-based, P. falciparum Indochina, OD700, 2 h (AID 1155).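 Further: lysis reports solute entry through the parasite surface anion channel PSAC; channel blockers reduce lysis of infected cells.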 The conditions noted are these: P. falciparum Indochina infected erythrocytes, osmotic lysis OD700; higher = more signal, called active from +8 up or from −8 down.
A short description of test [15]: osmotic lysis modulators in infected erythrocytes, primary screen, PSAC antagonist project, cell-based, P. falciparum Indochina, OD700, 3 h (AID 1156). The conditions noted are these: higher = more signal, called active from +8 up or from −8 down.
A short description of test [16]: PSAC antagonists in infected red cells, primary screen, cell-based, P. falciparum Indochina, OD700, 18 h (AID 1157). The conditions noted are these: P. falciparum Indochina infected erythrocytes, osmotic lysis OD700, 18 h; higher = more signal, called active from +8 up or from −8 down.
The nature of test [17]: modulators of S6 phosphorylation in cells, primary screen, cell-based, A549, cytoblot, luminescence, serum-stimulated (AID 1158).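 Further: serum-stimulated A549 lung adenocarcinoma cells; signal is phosphorylated S6 detected by cytoblot immunostaining with HRP secondary.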 The conditions noted are these: A549 phospho-S6 cytoblot, 5 h, higher = more signal.
Test [18] deals with NADPH oxidase 2 (Homo sapiens) (UniProt P04839). Put plainly: NOX2-dependent H2O2 signal modulators, primary screen, NOX inhibitor project, cell-based, HEK293-NOX2, PMA-stimulated, Amplex Red fluorescence (AID 1159). Further: test concentration not given here. The conditions noted are these: 45 min, higher = more signal, called active from +8 up or from −8 down.
Sequence of NADPH oxidase 2 (Homo sapiens) (P04839 whole entry, looked up): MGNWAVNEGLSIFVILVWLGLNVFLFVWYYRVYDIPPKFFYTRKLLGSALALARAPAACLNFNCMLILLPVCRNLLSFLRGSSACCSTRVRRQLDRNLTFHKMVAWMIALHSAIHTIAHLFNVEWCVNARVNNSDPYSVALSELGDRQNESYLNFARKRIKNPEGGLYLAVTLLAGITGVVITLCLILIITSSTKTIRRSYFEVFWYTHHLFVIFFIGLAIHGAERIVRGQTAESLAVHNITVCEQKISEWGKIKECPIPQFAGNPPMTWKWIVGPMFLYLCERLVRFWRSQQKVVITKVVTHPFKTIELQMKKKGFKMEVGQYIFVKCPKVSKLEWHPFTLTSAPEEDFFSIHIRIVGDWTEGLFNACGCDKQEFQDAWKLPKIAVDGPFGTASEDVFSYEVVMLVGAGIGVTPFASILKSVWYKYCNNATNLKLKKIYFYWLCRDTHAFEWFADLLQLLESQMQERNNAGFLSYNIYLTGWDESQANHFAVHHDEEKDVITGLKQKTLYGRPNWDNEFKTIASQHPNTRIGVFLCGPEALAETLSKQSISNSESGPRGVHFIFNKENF
In test [19] the target is NADPH oxidase 4 (Homo sapiens) (UniProt Q9NPH5). Put plainly: NOX4-dependent H2O2 signal modulators, primary screen, NOX inhibitor project, cell-based, HEK293-NOX4, tetracycline-induced, Amplex Red fluorescence (AID 1160). The conditions noted are these: 45 min, higher = more signal, called active from +8 up or from −8 down.
Sequence of NADPH oxidase 4 (Homo sapiens) (Q9NPH5 whole entry, looked up): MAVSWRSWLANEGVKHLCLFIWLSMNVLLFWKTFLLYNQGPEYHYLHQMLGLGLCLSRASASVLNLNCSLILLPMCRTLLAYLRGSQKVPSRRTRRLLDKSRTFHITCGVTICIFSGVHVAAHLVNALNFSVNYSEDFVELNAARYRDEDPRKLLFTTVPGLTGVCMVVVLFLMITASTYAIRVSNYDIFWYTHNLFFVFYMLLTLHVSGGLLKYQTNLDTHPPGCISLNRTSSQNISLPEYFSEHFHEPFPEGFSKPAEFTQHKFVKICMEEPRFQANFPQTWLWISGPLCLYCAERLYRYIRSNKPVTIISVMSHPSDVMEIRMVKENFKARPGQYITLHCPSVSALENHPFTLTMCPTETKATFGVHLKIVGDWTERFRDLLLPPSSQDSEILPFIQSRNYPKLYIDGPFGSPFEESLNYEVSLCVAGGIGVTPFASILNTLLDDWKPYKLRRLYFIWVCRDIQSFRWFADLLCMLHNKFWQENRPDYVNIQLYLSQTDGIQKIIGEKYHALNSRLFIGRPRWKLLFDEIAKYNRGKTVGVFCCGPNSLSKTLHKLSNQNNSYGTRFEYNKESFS
Test [20] concerns the target NADPH oxidase 5 (Homo sapiens) (UniProt Q96PH1). Kind of test: NOX5-dependent H2O2 signal modulators, primary screen, NOX inhibitor project, cell-based, HEK293-NOX5, Amplex Red fluorescence (AID 1161). The conditions noted are these: HEK293-NOX5, ionomycin, 45 min, higher = more signal.

Sequence of NADPH oxidase 5 (Homo sapiens) (Q96PH1 whole entry, looked up): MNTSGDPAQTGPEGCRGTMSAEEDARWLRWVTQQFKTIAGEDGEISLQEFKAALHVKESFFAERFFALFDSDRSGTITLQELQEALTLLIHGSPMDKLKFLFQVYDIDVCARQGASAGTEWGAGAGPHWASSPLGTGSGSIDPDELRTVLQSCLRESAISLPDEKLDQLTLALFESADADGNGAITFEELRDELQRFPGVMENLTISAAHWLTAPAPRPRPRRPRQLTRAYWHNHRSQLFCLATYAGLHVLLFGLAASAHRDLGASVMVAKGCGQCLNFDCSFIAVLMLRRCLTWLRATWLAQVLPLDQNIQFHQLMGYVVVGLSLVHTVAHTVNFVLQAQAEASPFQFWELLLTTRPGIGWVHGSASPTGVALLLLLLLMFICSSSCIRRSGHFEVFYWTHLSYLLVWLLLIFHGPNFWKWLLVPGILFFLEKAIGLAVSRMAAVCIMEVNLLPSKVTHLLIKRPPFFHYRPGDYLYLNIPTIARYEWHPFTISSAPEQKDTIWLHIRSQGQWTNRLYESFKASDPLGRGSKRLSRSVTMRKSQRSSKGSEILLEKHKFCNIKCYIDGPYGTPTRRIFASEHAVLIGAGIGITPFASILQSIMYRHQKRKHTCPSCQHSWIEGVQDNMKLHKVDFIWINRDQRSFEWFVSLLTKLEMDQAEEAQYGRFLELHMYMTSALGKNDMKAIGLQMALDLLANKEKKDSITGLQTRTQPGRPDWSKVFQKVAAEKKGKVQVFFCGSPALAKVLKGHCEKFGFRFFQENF

Consider `C=CC[C@@]1(C(=O)NCCCOC)N=C(c2ccc(OCCCO)cc2)O[C@@H]1c1ccccc1N=[N+]=[N-]`, for which the composite z-score was 0.452 in [1]; 0.77 in test [6]; 0.0713 in [7]; -0.668 in [8]; -0.112 in [9]; -0.388 in test [10]. Besides, the composite z-score in test [12] is 0.545. Also, the z-score in test [2] was -2.67 (inactive); in [3], -1.75 (inactive); in test [4], -0.711 (inactive); in test [5] it was -0.66 (inactive); in test [11] it was 1.37 (inactive); in test [13], 30.7 (active). The z-score in [14] is 29.4 (active); in test [15], 1.93 (inactive); in [16] it was 2.16 (inactive); in test [17], -0.217; in test [18], -3.32 (inactive); in test [19], -0.66 (inactive). In [20], this molecule gave a z-score of -1.64.

In the case of `COCCOC(=O)N1C(=O)[C@@]2(c3cc(C#CC4(O)CCCCCC4)ccc31)[C@H](C(=O)Nc1nc3ccccc3s1)[C@H]1C(=O)O[C@H](c3ccccc3)[C@H](c3ccccc3)N1[C@@H]2c1ccc(O)cc1`, the composite z-score in test [1] was found to be 0.62; in test [6] it was 0.857; in [7] it was 0.117; in [8], 0.878; in [9], 0.753; in test [10], 1.52. The composite z-score in test [12] is 0.219. Further, the z-score in [2] was -0.804 (inactive); in test [3], -0.374 (inactive); in test [4], 0.245 (inactive); in test [5] it was 7.33 (inactive); in [11], 0.0662 (inactive); in test [13], 0.4 (inactive). The z-score was 0.925 (inactive) in test [14]; -0.186 (inactive) in [15]; 1.47 (inactive) in test [16]; -0.335 in [17]; 1.01 (inactive) in [18]; 0.286 (inactive) in test [19]. In [20], this molecule showed a z-score of 0.785.

Regarding `CCOC(=O)C[C@H]1[C@H](OC(=O)c2ccc(C(=O)c3ccccc3)cc2)[C@@H](NC(=O)c2ccc3ccccc3n2)c2cc(OCCCO)ccc2N1C(=O)Cc1ccc(OC)cc1`, the composite z-score was -0.126 in test [1]; 0.982 in [6]; -0.0521 in test [7]; -0.077 in test [8]; 0.292 in test [9]; -0.381 in test [10]. The molecule further gave a composite z-score in [12] of 0.0782. In addition, the z-score was -0.124 (inactive) in test [2]; 0.458 (inactive) in [3]; -0.215 (inactive) in test [4]; -0.357 (inactive) in [5]; -1.61 (inactive) in test [11]; -0.17 (inactive) in test [13]. Moreover, the z-score in test [14] was 0.313 (inactive); in test [15], 1.57 (inactive); in test [16], 0.802 (inactive); in test [17], 0.793; in [18], -1.71 (inactive); in [19], -0.298 (inactive). This molecule also showed a z-score in test [20] of -0.856.

As to `COC(=O)[C@@H]1N=C(c2ccc(OCCCO)cc2)O[C@@H]1C`, the composite z-score was 0.186 in test [1]; -0.69 in test [6]; 0.0225 in test [7]; 0.0429 in test [8]; -0.425 in test [9]; 0.369 in test [10]. The same molecule came in with a composite z-score in test [12] of 0.0945. The z-score was 0.0511 (inactive) in test [2]; -0.123 (inactive) in test [3]; -0.31 (inactive) in [4]; 0.421 (inactive) in test [5]; 0.608 (inactive) in test [11]; 19 (active) in test [13]. In addition, the z-score is 2.23 (inactive) in test [14]; 0.404 (inactive) in test [15]; 0.448 (inactive) in test [16]; 0.299 in test [17]; -1.93 (inactive) in test [18]; 0.134 (inactive) in test [19]. The molecule also registered a z-score in test [20] of -0.647.

(Values after PubChem BioAssay.)
